C2C12 statin: suppressors of simvastatin-induced myotoxicity in C2C12 myotubes; actives 0.78% (n = 330,000); rescue of ATP level, % at 7.49 µM; ATP luminescence, 48 h; scaled: DMSO 0, geranylgeraniol control 100;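 active means mean ATP rescue above about 67%, or every replicate alone reaching that limit, limit read from the data, passing the limit was not always enough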;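 further: myotubes were challenged with 10 µM simvastatin during compound exposure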
miR-122 sensor: inhibitors of miR-122 in Huh7 cells | actives 0.3% (n = 340,000) | activation (reporter increase), % at 12.5 µM | Huh7 miR-122 Renilla luciferase sensor, 48 h; neutral wells = 0, positive control = 100 | AID 602342;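 active means mean replicate activation score at least 90 and every replicate individually at or above 90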;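 further: higher luciferase means less miR-122 activity so hits act as miR-122 inhibitors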
NSD2 inh: inhibitors of human histone methyltransferase NSD2; AID 743445; O96028; inhibition, % at 12.5 µM; actives 0.54% (n = 310,000); NSD2 peptide methylation, AlphaScreen, 120 min; in the data active means inhibition above about 50%
PglD DTNB: blocks C. jejuni PglD acetyltransferase activity. actives 0.098% (n = 360,000). inhibition, % at 12.5 µM. purified PglD enzyme, DTNB colorimetric CoA detection; in the data active means inhibition above about 16%, passing the limit was not always enough
Of the large screens only hits and unclear results are named; the others gave an inactive call; [ ] = dose if it differs, or a comment. The list is not random: actives were taken first. Their share in the collection is about 1.2%.

Cc1ccc(OS(=O)(=O)c2ccccc2)c(/C=N/N=C2\NC(=O)C(C)S2)c1 (configuration not stated)	C2C12 statin 134
CC1CCCC(C)N1C(=O)C1CC(c2ccc(F)cc2)=NO1 (configuration not stated)	C2C12 statin 92
O=[N+]([O-])c1ccc(S(=O)(=O)N(CC(O)CN2CCCCC2)c2ccccc2)cc1 (configuration not stated)	none
Cc1c(C(=O)Nc2ccc(Cl)cn2)oc2ccccc12	C2C12 statin 86
COC(=O)C[C@@H]1C[C@@H]2c3cc(NS(=O)(=O)c4ccc(OC)cc4)ccc3O[C@@H]2[C@H](CO)O1	none (no result: NSD2 inh)
O=C(C[C@H]1CC[C@@H](NC(=O)c2ccc3c(c2)OCO3)[C@@H](CO)O1)NCc1ccc(Cl)cc1	none (no result: miR-122 sensor, NSD2 inh)
COC(=O)c1ccc(NS(=O)(=O)c2ccc(OC)cc2)cc1	none
C[C@@H]1CN([C@@H](C)CO)C(=O)c2cc(NC(=O)c3ccncc3)ccc2O[C@H]1CN(C)Cc1ccc2c(c1)OCO2	none (no result: NSD2 inh)
COc1ccc(NC(=O)Nc2ccc3c(c2)C(=O)N([C@@H](C)CO)C[C@H](C)[C@H](CN(C)Cc2ccc(C(F)(F)F)cc2)O3)cc1	miR-122 sensor 150[16.7 µM] (no result: NSD2 inh)
COCC#Cc1ccc2c(c1)O[C@H](CN(C)C(=O)NC(C)C)[C@H](C)CN([C@@H](C)CO)S2(=O)=O	none (no result: NSD2 inh)
C/C=C/c1ccc2c(c1)O[C@@H](CN(C)C(=O)NC1CCCCC1)[C@@H](C)CN([C@@H](C)CO)S2(=O)=O	C2C12 statin 110.7 (no result: NSD2 inh)
Cc1ccc(-c2nn(-c3ccccc3)cc2C(=O)N2CCN(c3ccccn3)CC2)cc1	none (no result: C2C12 statin, miR-122 sensor, PglD DTNB)
C=CCn1c(-c2csc(-c3ccccc3)n2)n[nH]c1=S	C2C12 statin 77
CC(=O)c1ccc(S(=O)(=O)N2CCN(S(=O)(=O)c3ccccc3C(F)(F)F)CC2)cc1	none (no result: miR-122 sensor)
CC(=O)Nc1ccc(S(=O)(=O)NCCc2ccc(S(N)(=O)=O)cc2)cc1	miR-122 sensor 225.6
CCOC(=O)C1CCN(S(=O)(=O)c2nc3nc(C)cc(C)n3n2)CC1	C2C12 statin 104
C[C@H]1CN([C@@H](C)CO)C(=O)c2cccc(NC(=O)c3cnccn3)c2O[C@H]1CN(C)Cc1ccc(C(F)(F)F)cc1	none (no result: NSD2 inh)
C[C@H](CO)N1C[C@H](C)[C@@H](CN(C)Cc2ccc(Cl)c(Cl)c2)Oc2ccc(NC(=O)c3ccncc3)cc2CC1=O	C2C12 statin 133 (no result: NSD2 inh)
COc1cc2nc(Nc3ccc(C)c(C)c3)nc(N)c2cc1OC	none (no result: miR-122 sensor)
Cc1ccc(S(=O)(=O)c2nc(-c3ccccc3F)oc2N2CCN(C)CC2)cc1	none (no result: C2C12 statin, miR-122 sensor, PglD DTNB)
CCOc1ccc(C(=O)Nc2nc(C)cc(C)n2)cc1[N+](=O)[O-]	C2C12 statin 93
O=C1O/C(=C/C(=O)N2CCOCC2)c2ccccc21	C2C12 statin 74.5
CC(C)NC(=O)N(C)C[C@@H]1Oc2ccc(NC(=O)Cc3cn(C)c4ccccc34)cc2C(=O)N([C@H](C)CO)C[C@H]1C	PglD DTNB 25.6 (no result: NSD2 inh)
CO[C@@H]1CN(C)C(=O)c2ccc(NC(=O)NC(C)C)cc2OC[C@H](C)N(CC2CC2)C[C@H]1C	none (no result: NSD2 inh)
C[C@@H]1CCCCO[C@H](CN(C)C(=O)CCCN(C)C)[C@@H](C)CN([C@H](C)CO)C(=O)c2cc(NS(=O)(=O)c3cccs3)ccc2O1	none (no result: C2C12 statin, NSD2 inh)
C=CCn1c(=O)c2c(nc3n2CC(C)CN3c2cccc(OC)c2)n(C)c1=O (configuration not stated)	C2C12 statin 120 (no result: NSD2 inh)
C[C@H](CO)N1C[C@H](C)[C@@H](CN(C)Cc2ccc(C(F)(F)F)cc2)Oc2c(NC(=O)c3cnccn3)cccc2C1=O	miR-122 sensor 114[16.7 µM] (no result: NSD2 inh)
CC(C)(C)c1ccc(S(=O)(=O)/N=C2\C=C(NS(=O)(=O)c3ccccc3)C(=O)c3ccccc32)cc1	NSD2 inh 108
COc1ccc(CCNC(=O)C2CCC(CNc3c(N4CCCC4)c(=O)c3=O)CC2)cc1OC (configuration not stated)	C2C12 statin 86 (no result: PglD DTNB)
N#C[C@@H]1[C@@H](c2ccccc2)[C@H](CO)N1S(=O)(=O)c1ccc(-c2ccccc2)cc1	C2C12 statin 88 (no result: miR-122 sensor, NSD2 inh)
Cc1nn(-c2cc(N3CCCCCC3)ccc2[N+](=O)[O-])c(=O)c2ccccc12	C2C12 statin 109
Cc1ccc(Cl)cc1NC(=O)Cn1cccc1	C2C12 statin 81
O=C(Nc1ccccc1C(=O)NC(Cc1ccccc1)C(=O)NC1CCCCCC1)c1ccccc1 (configuration not stated)	C2C12 statin 119
O=C(CCCN1C(=O)/C(=C\c2ccccc2)SC1=S)Nc1ccc(O)cc1C(=O)O	none
Cc1ccc(Cl)cc1NC(=S)N(CCCN1CCOCC1)Cc1ccccn1	miR-122 sensor 160 (no result: C2C12 statin)
C[C@@H]1CN([C@@H](C)CO)C(=O)c2cc(NS(C)(=O)=O)ccc2O[C@@H](C)CCCCO[C@H]1CN(C)C(=O)CCCN(C)C	none (no result: NSD2 inh)
O=C1O/C(=C\C(=O)N2CCOCC2)c2ccccc21	none
O=C(C[C@@H]1CC[C@@H]2[C@H](COC[C@@H](O)CN2C(=O)c2ccccc2)O1)NCc1cccc(F)c1	none (no result: NSD2 inh)
O=C(O)c1cccc(-n2cccc2/C=C2\NC(=O)N(Cc3ccc(F)cc3)C2=O)c1	none (no result: C2C12 statin, miR-122 sensor, PglD DTNB)
CCOC(=O)c1c(C)[nH]c(C(=O)COC(=O)C2CC(=O)N(Cc3ccccc3)C2)c1C (configuration not stated)	C2C12 statin 92
C[C@@H]1CN([C@H](C)CO)C(=O)c2cc(NS(=O)(=O)c3ccc(Cl)cc3)ccc2O[C@@H]1CN(C)Cc1ccncc1	none (no result: NSD2 inh)
O=C(NCc1ccccc1)[C@@H]1[C@@H](CO)[C@@H]2Cn3c(cccc3=O)[C@H]1N2Cc1cccnc1	none (no result: NSD2 inh)
CCCCNS(=O)(=O)c1ccc2nc(-c3cccnc3)cc(C(=O)NC3CC3)c2c1	none (no result: NSD2 inh)
CCC(=O)N(C)C[C@H]1Oc2ncc(C#CCc3ccccc3)cc2C(=O)N([C@H](C)CO)C[C@@H]1C	none (no result: NSD2 inh)
Cc1ccc(NC(=O)CN2C(=O)S/C(=C/c3ccc(-c4cc(C(=O)O)ccc4C)o3)C2=O)cc1C	none
CCOC(=O)C1=C(C(C)=O)C(c2cccnc2)C(C#N)=C(N)O1 (configuration not stated)	C2C12 statin 118 (no result: PglD DTNB)
CCN(CC)Cc1ccccc1CNC(=O)c1cccc(S(=O)(=O)Nc2ccc3c(c2)OCO3)c1	none (no result: miR-122 sensor)
CCCC#Cc1ccc2c(c1)O[C@H](CN(C)Cc1ccncc1)[C@@H](C)CN([C@@H](C)CO)S2(=O)=O	none (no result: NSD2 inh)
COCCNC(=O)Nc1ccc2nc(-c3cccs3)c(-c3cccs3)nc2c1	C2C12 statin 125
Cc1cccc(-c2ccc([C@@H]3[C@H](CO)N4CCCCN(S(=O)(=O)c5ccccc5C)C[C@@H]34)cc2)c1	none (no result: C2C12 statin, NSD2 inh)
C[C@@H]1CN([C@@H](C)CO)C(=O)c2cc(-c3ccc(C#N)cc3)cnc2O[C@@H]1CN(C)Cc1ccccn1	none (no result: NSD2 inh)
O=C(C[C@H]1CC[C@H]2[C@@H](COC[C@@H](O)CN2CC2CCCCC2)O1)NCc1ccc(Cl)cc1	none (no result: NSD2 inh)
Cc1noc(C)c1NC(=O)N(C)C[C@@H]1Oc2ccc(NC(=O)Nc3ccc(F)cc3)cc2CC(=O)N([C@@H](C)CO)C[C@H]1C	none (no result: NSD2 inh)
